According to PubChem BioAssay (EPA / NIEHS):
Results filed as inconclusive are left out. Activity calls are given as the source filed them. Rule for the calls, unless noted: active = hit-call score of the fitted dose curve at least 0.9, where 1 is the maximum; inactive = score below 0.9.

How the values were obtained:
[1] = IUF_NPC1b_proliferation_BrdU_72hr: Leibniz Research Institute for Environmental Medicine (IUF) 72-hour Neural Progenitor Cell Bromodeoxyuridine (BrdU) Proliferation Assay (NPC1b) (AID 2284207)
In short: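 BrdU luminescence ELISA quantified DNA synthesis over the last 16 h of a 72 h exposure, fitted against DMSO. Primary hNPC spheres from gestational week 16-19 cortex grown with EGF/FGF at 37C, pH 7.2-7.6.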

[2] = IUF_NPC2c_oligodendrocyte_migration_120hr: Leibniz Research Institute for Environmental Medicine (IUF) 120-hour Neural Progenitor Cell Migration Assay for Oligodendrocyte Migration (NPC2c) (AID 2284297);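 note: O4-positive oligodendrocyte migration distance divided by radial glia migration distance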
In short: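 Human fetal neural progenitor spheres (0.3 mm) are plated on poly-D-lysine/laminin in N2 differentiation medium and exposed for 120 h, with half-medium renewal at day 3. Oligodendrocyte (O4+) migration distance comes from ICC imaging, normalised to radial glia migration.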

[3] = IUF_NPC2a_radial_glia_migration_120hr: Leibniz Research Institute for Environmental Medicine (IUF) 120-hour Neural Progenitor Cell Migration Assay for Radial Glia Migration (NPC2a) (AID 2284298)
In short: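 Human fetal-cortex neural progenitor spheres (0.3 mm) plated on poly-D-lysine/laminin in N2 differentiation medium, exposed 120 h at 37C with half-medium renewal at day 3. Radial glia migration distance (um) measured from Hoechst-stained nuclei images; DMSO baseline.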

[4] = IUF_NPC2a_radial_glia_migration_72hr: Leibniz Research Institute for Environmental Medicine (IUF) 72-hour Neural Progenitor Cell Migration Assay for Radial Glia Migration (NPC2a) (AID 2284299)
In short: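 Primary hNPC spheres, fetal brain GW 16-19, on PDL/laminin; DMEM/F12 3:1 + 1% N2. Compound dosed day 0, 7 conc. + SC, half-medium refresh day 3. 72 h brightfield, migration distance core-to-front (um), 4 directions averaged.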

[5] = IUF_NPC2b_neuronal_migration_120hr: Leibniz Research Institute for Environmental Medicine (IUF) 120-hour Neural Progenitor Cell Migration Assay for Neuron Migration (NPC2b) (AID 2284300)
In short: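 0.3 mm hNPC spheres on poly-D-lysine/laminin in N2 differentiation medium exposed 120 h, half-medium refresh day 3; 7 concentrations, DMSO max 0.1%. Neuron (TUBB3) distance from sphere core by ICC imaging, normalised to radial glia migration.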

[6] = IUF_NPC3_neuronal_differentiation_120hr: Leibniz Research Institute for Environmental Medicine (IUF) 120-hour Neuronal Differentiation Assay (NPC3) (AID 2284301)
In short: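 Human fetal (GW 16-19) neural progenitor spheres (0.3 mm) plated on poly-D-lysine/laminin in N2 differentiation medium, exposed 120 h at 37C with half-medium renewal day 3; 7 concentrations. TUBB3+ cells as % of Hoechst nuclei, CNN-identified; DMSO baseline.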

[7] = IUF_NPC2-5_cytotoxicity_72hr: Cytotoxicity Assessment at 72 hours in the Leibniz Research Institute for Environmental Medicine (IUF) Neural Progenitor Cell Migration and Differentiation Assay for Cytotoxicity (NPC2-5) (AID 2284306; active = hit-call score of the fitted dose curve at least 0.9, where 1 is the maximum;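 note: LDH release into supernatant measured by resorufin fluorescence marking membrane damage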)
In short: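 Human fetal primary neural progenitor spheres (0.3 mm) plated on poly-D-lysine/laminin in N2 differentiation medium, exposed from day 0 at 37C. LDH-dependent resazurin-to-resorufin fluorescence in supernatant at 72 h; 7 concentrations, DMSO at most 0.1%.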

[8] = IUF_NPC2-5_cytotoxicity_120hr: Cytotoxicity Assessment at 120 hours in the Leibniz Research Institute for Environmental Medicine (IUF) Neural Progenitor Cell Migration and Differentiation Assay (NPC2-5) (AID 2284307; active = hit-call score of the fitted dose curve at least 0.9, where 1 is the maximum)
In short: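 Human fetal (GW 16-19) neural progenitor spheres (0.3 mm) plated on poly-D-lysine/laminin in N2 differentiation medium, exposed 120 h with half-medium renewal at day 3; 7 concentrations plus solvent control, DMSO ≤0.1%. LDH release in supernatant read by resorufin fluorescence.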

[9] = IUF_NPC2-5_cell_number_120hr: Cell Number Assessment at 120 hours in the Leibniz Research Institute for Environmental Medicine (IUF) Neural Progenitor Cell Migration and Differentiation Assay (NPC2-5) (AID 2284308);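 note: count of Hoechst-stained nuclei in migration zone around plated human neural progenitor spheres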
In short: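 Human fetal neural progenitor spheres (0.3 mm) plated on poly-D-lysine/laminin in N2 differentiation medium, exposed five days across 7 concentrations with half-medium refresh at day 3. Hoechst-positive nuclei counted in migration area at 120 h, relative to DMSO.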

[10] = IUF_NPC2-5_viability_120hr: Viability Assessment at 120 hours in the Leibniz Research Institute for Environmental Medicine (IUF) Neural Progenitor Cell Migration and Differentiation Assay (NPC2-5) (AID 2284312)
In short: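 Human fetal neural progenitor spheres (0.3 mm) plated on poly-D-lysine/laminin in N2 differentiation medium, exposed 120 h with half-medium refresh at day 3. Viability by alamar blue resazurin fluorescence; 7 concentrations, DMSO max 0.1%.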

[11] = CCTE_Shafer_MEA_dev_bursting_electrodes_number: CCTE's Neural Network Formation Assay for Number of Bursting Electrodes, Shafer Lab (AID 2284043; active = hit-call score of the fitted dose curve at least 0.9, where 1 is the maximum;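 note: potency is for loss of bursting electrodes relative to DMSO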)
In short: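 Primary rat cortical neurons plated on 16-electrode MEA wells, exposed from day 0 with compound renewed at DIV 5 and 9. Electrodes bursting ≥1 burst per 2 min counted on days 5, 7, 9 and 12; trapezoidal AUC across days, fitted for loss versus DMSO.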

[12] = CCTE_Shafer_MEA_dev_AB: CCTE's Alamar Blue Assay for Cytotoxicity in the Neural Network Formation Assay, Shafer Lab (AID 2284083; active = hit-call score of the fitted dose curve at least 0.9, where 1 is the maximum;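 note: resazurin reduction fluorescence as viability of cultured neurons; twelve days of exposure from plating with re-dosing on DIV 5 and 9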)
In short: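 Rat cortical primary cultures, 1.5 x 10^5 cells/well on MEA; continuous compound exposure over 12 days of network development, re-dosed with full medium change DIV 5 and 9. Alamar Blue fluorescence; loss of signal = cytotoxicity vs DMSO baseline.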

[13] = CCTE_Mundy_HCI_Cortical_Synap_Neur_Matur_NeuriteSpotCountPerNeuriteLength: CCTE's Synaptogenesis and Neurite Maturation Assay in rat cortical cells for Neurite Spot Count per Neurite Length, Mundy Lab (AID 2284210)
In short: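 Rat primary cortical cultures, AraC added at DIV 5 to suppress glia; chemical exposure from DIV 7 to DIV 12. Fixed cells stained for MAP2 and synaptophysin plus Hoechst; synaptophysin puncta per neurite length quantified by high-content imaging, relative to DMSO.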

[14] = CCTE_Mundy_HCI_Cortical_NOG_NeuriteLength: CCTE's Neurite Outgrowth Assay in rat cortical cells for Neurite Length, Mundy Lab (AID 2284213);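 note: neurites imaged about 48 to 50 h after chemical exposure began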
In short: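 Neurite length was read by high-content imaging of βIII-tubulin-labelled neurites in rat primary cortical cultures. Activity was fitted relative to DMSO.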

[15] = CCTE_Mundy_HCI_Cortical_Synap_Neur_Matur_NeuriteLength: CCTE's Synaptogenesis and Neurite Maturation Assay in rat cortical cells for Neurite Length, Mundy Lab (AID 2284214)
In short: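 Rat cortical neurons, AraC at DIV 5; compound + media change DIV 7, end DIV 12 (288.33 h). Fix, MAP2/synaptophysin/Hoechst immunostain, automated HCI of neurite length vs DMSO.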

[16] = CCTE_Mundy_HCI_Cortical_Synap_Neur_Matur_NeuriteSpotCountPerNeuron: CCTE's Synaptogenesis and Neurite Maturation Assay in rat cortical cells for Neurite Spot Count per Neuron Count, Mundy Lab (AID 2284215)
In short: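 Rat primary cortical cultures given AraC at DIV 5, dosed from DIV 7 to DIV 12 with media change. Fixed, stained for MAP2, synaptophysin and Hoechst; neurite-associated synaptophysin puncta per neuron quantified by high-content imaging versus DMSO.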

[17] = CCTE_Mundy_HCI_Cortical_Synap_Neur_Matur_SynapseCount: CCTE's Synaptogenesis and Neurite Maturation Assay in rat cortical cells for Synapse Count, Mundy Lab (AID 2284218)
In short: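 Primary rat cortical culture; AraC DIV 5 to arrest glia; compound + media change DIV 7; terminated DIV 12. PFA/Hoechst fix, anti-MAP2 + anti-synaptophysin immunostain; HCI synapse count/neuron; DMSO = baseline.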

[18] = CCTE_Mundy_HCI_Cortical_Synap_Neur_Matur_CellBodySpotCount: CCTE's Synaptogenesis and Neurite Maturation Assay in rat cortical cells for Cell Body Spot Count, Mundy Lab (AID 2284223)
In short: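 Primary rat cortical cultures, AraC added at DIV 5; dosed DIV 7 through DIV 12 […]. Fixed, stained for MAP2 and synaptophysin with Hoechst; cell body-associated synaptophysin puncta per neuron counted by high-content imaging, loss vs DMSO.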

Measured: AC50

CC(C)CC(C)c1sccc1NC(=O)c1cn(C)nc1C(F)(F)F (stereo unspecified)
inactive: [1] | [2] | [4] | [5] | [6] | [7] | [8] | [9] | [10]
active: [3] 10 µM

Cn1nc(C(F)(F)F)c(CS(=O)(=O)C2=NOC(C)(C)C2)c1OC(F)F
active: [11] 87.5 µM | [12] 68.9 µM | [14] 66.8 µM | [15] 28 µM | [16] 9.92 µM | [3] 33.8 µM | [6] 9.95 µM
inactive: [1] | [13] | [17] | [18] | [2] | [4] | [5] | [7] | [8] | [9] | [10]

CC1(C)C(C=C(Cl)Cl)C1C(=O)O[C@H](C#N)c1cccc(Oc2ccccc2)c1 (stereo partly specified)
active: [11] 3.6 µM | [12] 5.41 µM | [1] 12.8 µM | [13] 15.6 µM | [14] 82 µM | [15] 11 µM | [16] 10.8 µM | [17] 10.9 µM | [18] 12 µM | [6] 0.851 µM
inactive: [2] | [3] | [4] | [5] | [7] | [8] | [9] | [10]
